Reference: article PMC3218832

Tests used:
Test in all cases: protein binding microarray; high values mean tight binding
Details in all cases: dsDNA, one strand shown
RELARELA (p65 homodimer) = RELARELA (p65 homodimer) (Homo sapiens, UniProt Q04206 1-307)
p50p50 homodimer = p50p50 homodimer (Homo sapiens, UniProt P19838 7-356)
p52p52 homodimer = target: T1, p52p52 homodimer (Homo sapiens, UniProt Q00653 4-332)
T1 sequence: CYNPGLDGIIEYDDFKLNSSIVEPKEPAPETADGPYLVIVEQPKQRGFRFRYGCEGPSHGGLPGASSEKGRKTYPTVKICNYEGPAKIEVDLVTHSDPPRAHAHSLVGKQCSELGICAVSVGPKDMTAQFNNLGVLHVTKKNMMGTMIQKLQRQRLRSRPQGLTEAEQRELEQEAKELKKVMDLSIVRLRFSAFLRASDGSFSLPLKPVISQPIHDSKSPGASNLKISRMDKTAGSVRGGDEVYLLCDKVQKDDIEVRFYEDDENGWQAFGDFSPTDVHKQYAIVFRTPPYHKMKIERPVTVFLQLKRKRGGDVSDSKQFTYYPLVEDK

[1] = target: RELA (p65) subunit of heterodimer;p50 subunit (Homo sapiens;Homo sapiens, UniProt Q04206;P19838 1-307;7-356)
[2] = target: RELA (p65) subunit of heterodimer;p52 subunit (Homo sapiens;Homo sapiens, UniProt Q04206;Q00653 1-307;4-332)
RELB subunit;p50 subunit = RELB subunit;p50 subunit (Homo sapiens;Homo sapiens, UniProt Q01201;P19838 120-401;7-356)
RELB subunit;p52 subunit = target: T2, RELB subunit;p52 subunit (Homo sapiens;Homo sapiens, UniProt Q01201;Q00653 120-401;4-332)
T2 sequence 1: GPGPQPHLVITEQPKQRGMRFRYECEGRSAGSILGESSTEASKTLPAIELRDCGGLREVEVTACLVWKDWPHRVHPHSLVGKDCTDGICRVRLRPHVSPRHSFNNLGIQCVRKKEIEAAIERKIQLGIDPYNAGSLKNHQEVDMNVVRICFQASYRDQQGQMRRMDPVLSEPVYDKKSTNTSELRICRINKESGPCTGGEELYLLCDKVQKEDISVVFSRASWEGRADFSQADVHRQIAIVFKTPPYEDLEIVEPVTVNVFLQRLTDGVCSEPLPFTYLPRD
T2 sequence 2: T1 sequence

[3] = target: C-Rel subunit;p50 subunit (Homo sapiens;Homo sapiens, UniProt Q04864;P19838 1-285;7-356)
[4] = target: T3, C-Rel subunit;p52 subunit (Homo sapiens;Homo sapiens, UniProt Q04864;Q00653 1-285;4-332)
T3 sequence 1: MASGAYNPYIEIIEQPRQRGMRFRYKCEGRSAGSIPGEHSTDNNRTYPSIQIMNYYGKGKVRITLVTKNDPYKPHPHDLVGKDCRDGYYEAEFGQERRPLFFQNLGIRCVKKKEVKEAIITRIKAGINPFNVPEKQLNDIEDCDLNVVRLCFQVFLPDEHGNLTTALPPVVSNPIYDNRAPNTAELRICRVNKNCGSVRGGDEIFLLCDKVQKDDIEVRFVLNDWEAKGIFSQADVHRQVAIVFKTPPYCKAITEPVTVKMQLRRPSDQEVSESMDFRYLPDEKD
T3 sequence 2: T1 sequence

Sequence of RELARELA (p65 homodimer) (Q04206 1-307): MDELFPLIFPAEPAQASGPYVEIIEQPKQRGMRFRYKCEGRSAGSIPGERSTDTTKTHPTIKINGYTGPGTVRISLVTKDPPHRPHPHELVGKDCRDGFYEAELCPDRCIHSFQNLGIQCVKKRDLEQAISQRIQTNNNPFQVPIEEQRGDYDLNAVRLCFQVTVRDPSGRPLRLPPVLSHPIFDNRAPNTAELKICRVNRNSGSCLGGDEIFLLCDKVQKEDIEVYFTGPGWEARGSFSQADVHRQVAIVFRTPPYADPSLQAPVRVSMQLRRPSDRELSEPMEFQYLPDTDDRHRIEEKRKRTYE
Sequence of RELA (p65) subunit of heterodimer;p50 subunit (Q04206 1-307, chain 1 of 2): as the sequence (Q04206 1-307) above
Sequence of RELA (p65) subunit of heterodimer;p50 subunit (P19838 7-356, chain 2 of 2): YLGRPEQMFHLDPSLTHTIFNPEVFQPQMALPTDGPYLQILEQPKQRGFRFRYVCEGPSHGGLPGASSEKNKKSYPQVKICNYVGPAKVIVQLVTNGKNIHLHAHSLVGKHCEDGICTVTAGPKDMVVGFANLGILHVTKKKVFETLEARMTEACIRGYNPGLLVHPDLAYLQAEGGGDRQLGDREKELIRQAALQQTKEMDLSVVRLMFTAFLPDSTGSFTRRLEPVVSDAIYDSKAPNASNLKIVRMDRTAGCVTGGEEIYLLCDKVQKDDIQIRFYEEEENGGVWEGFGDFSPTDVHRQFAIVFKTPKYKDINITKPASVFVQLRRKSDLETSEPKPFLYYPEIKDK
Sequence of p50p50 homodimer (P19838 7-356): as the sequence (P19838 7-356, chain 2 of 2) above

Sequence	binding signal (RELARELA (p65 homodimer)) [z-score]	binding signal (p50p50 homodimer) [z-score]	binding signal (p52p52 homodimer) [z-score]	binding signal [1] [z-score]	binding signal [2] [z-score]	binding signal (RELB subunit;p50 subunit) [z-score]	binding signal (RELB subunit;p52 subunit) [z-score]	binding signal [3] [z-score]	binding signal [4] [z-score]
AAGGGTTTCCC	2.18	0.668	1.31	1.15	1.43	0.696	1.17	1.07	1.57
GAGTAGTCCCT	0.344	1.35	1.21	0.997	0.922	1.12	1.06	0.633	0.66
GGGTACCTCCC	-0.276	0.39	1.06	0.436	0.843	0.429	0.437	0.243	0.556
GGATAATCCCC	1.81	1.26	2.24	2.07	1.79	1.79	1.9	1.51	1.45
AAGGGTGCCCT	-1.07	-1.79	-0.569	-1.02	-0.718	-0.876	-0.74	-1.1	-0.646
CAGTTACTCCT	-0.453	-1.22	-0.649	-0.763	-0.94	-0.976	-0.763	-1.08	-0.871
CGAGTGCTCCT	-0.962	-2.12	-0.788	-1.11	-1.03	-1.37	-0.983	-1.63	-0.978
AGGATCTCCCC	0.594	1.02	0.969	1.28	1.04	1.22	0.999	0.853	0.953
GGATGCGTCCT	0.00389	-1.17	-0.665	-1.04	-0.853	-1.18	-0.816	-1.72	-0.907
CGATGCTCCCC	0.0266	-0.0437	-0.125	-0.0461	-0.196	0.111	0.0431	0.0174	-0.273
AGGTTGGCCCC	-0.789	-0.369	-0.374	-0.277	-0.287	-0.0488	-0.238	-0.00473	0.0517
GGAAGAGCCCT	-0.298	-0.632	-0.649	-0.191	-0.503	-0.91	-0.727	-0.606	-0.318
CAAGTTGTCCC	0.644	0.614	0.469	0.421	0.267	0.826	0.446	0.778	0.251
CAGGTGTTCCC	0.518	0.0166	0.0698	-0.00537	0.153	-0.0984	-0.0353	0.188	0.359
CAGAATCTCCC	0.546	0.713	-0.063	0.636	0.291	0.641	0.396	0.223	0.378
CAGATGTTCCT	-0.208	-2.01	-0.586	-0.746	-0.87	-1.02	-0.843	-1.15	-0.842
CAAGAAACCCT	-0.512	-0.321	-0.245	-0.525	-0.264	-0.492	-0.353	-0.467	-0.305
AAGTGATTCCT	-0.0511	-0.869	-0.482	-0.602	-0.719	-0.843	-0.976	-0.572	-0.598
GGATTTCTCCT	0.534	-0.711	-0.416	-0.294	-0.389	-0.703	-0.78	-0.477	-0.189
GGGAACCCCCC	2.47	1.16	3.03	2.69	2.78	2.09	2.68	2.19	2.96
CGAGTCTTCCC	0.331	-0.565	-0.302	-0.0997	-0.304	-0.386	-0.409	0.0328	-0.153
CAGTTGACCCT	-0.398	-0.922	-0.533	-0.555	-0.554	-0.526	-0.777	-1.18	-0.639
CGAAGCTTCCC	0.142	-0.668	-0.466	-0.322	-0.568	-0.617	-0.463	-0.253	-0.652
AAGGTCCTCCT	-0.719	-0.992	-0.49	-0.86	-0.773	-0.932	-0.687	-1.16	-0.643
AGGTGATTCCC	1.45	0.701	3.04	1.59	2.15	1.33	2.11	1.81	2.88
CAGGGGATCCC	1.59	1.03	1.66	1.73	1.49	1.12	1.18	0.893	1.42
GAATAGCTCCC	-0.473	-0.795	-0.577	-0.627	-0.84	-0.753	-0.873	-1.16	-0.82
CGATACACCCT	-0.54	-0.733	-0.36	-0.642	-0.613	-0.424	-0.507	-0.73	-0.561
AAAGACGCCCC	-0.195	0.408	0.153	0.135	0.105	0.331	0.432	0.326	-0.126
CAAGAGGTCCC	1.23	-0.219	0.0202	-0.152	-0.417	0.271	0.113	-0.21	-0.201
